KB-3-1 cytotox – qHTS assay for MDR1-selective chemotherapeutics: Primary screen using the parental adenocarcinoma cell KB-3-1; Potency, µM (highest dose often 46.1 µM), most hits filed as cytotoxic; 1.4% of 400,000 active; KB-3-1 viability, CellTiter-Glo ATP luminescence, 72 h; also: nearly all actives have a fitted effect of over 60% in size
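Parental KB-3-1 adenocarcinoma cells in phenol-red-free DMEM with 10% FBS were pin-treated with compounds at several concentrations, incubated 72 h at 37 °C, and viability read by CellTiter-Glo luminescence; concentration-effect curves were fitted after normalization.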
KB-V1 MDR tox – qHTS assay for MDR1-selective chemotherapeutics: Primary screen using the drug-selected MDR subline cells KB-V1. KB-V1 MDR cells viability, CellTiter-Glo, 72 h. 3.4% of 400,000 active. AID 1347076, 2019. Potency, µM (series often up to 46.1 µM), most hits filed as cytotoxic; also: nearly all actives have a fitted effect of over 60% in size
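Cells of the MDR subline KB-V1 are plated, dosed with compound at multiple concentrations, and incubated 72 h at 37 degrees C; CellTiter-Glo is then added and luminescence read after 10 min.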
HT1080 IDH1KD tx – qHTS for induction of synthetic lethality in tumor cells producing 2HG: qHTS for the HT-1080-IDH1KD cell line; HT-1080 IDH1 knockdown viability, ATP luminescence, 48 h; Potency, µM (doses to about 46.1 µM), without a hit: at the highest dose activity, negative = toxicity, hits mostly cytotoxic; 2% of 360,000 active;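 also: 0% = DMSO wells and -100% = cell-free medium wells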
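Assay cells: HT-1080 with IDH1 knockdown, 750 per well, RPMI/5% FBS. Exposure: 48 h at 37 °C following 2 h pre-incubation. Read: CellTiter-Glo luminescence; fitted concentration-response, curve class assigned.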
HT1080-NT tox – qHTS for induction of synthetic lethality in tumor cells producing 2HG: qHTS for the HT-1080-NT fibrosarcoma cell line | HT-1080-NT fibrosarcoma viability, CellTiter-Glo ATP luminescence, 48 h | Potency, µM (titrated, usually from 46.1 µM), for inactives: top-dose activity, negative = less viability, actives largely listed as cytotoxic | 1.6% of 360,000 active;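 also: NT is the 2HG producing partner of a matched IDH1 knockdown line; 0% = DMSO-treated cells and -100% = media-only wells without cells; nearly all actives have a fitted effect of over 55% in size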
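Compounds were tested in concentration-response format on HT-1080-NT cells for 48 hours at 37 degrees C. Cell viability came from CellTiter-Glo luminescence; curves were classified by r2, response magnitude and activity.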
The depositor's hits bear a star; i = inactive; ? = inconclusive; . = no result given. In the library only some 5.7% were active in any assay of this set; here they are far more common. Calls follow the shape of the dose curve; as a rule, active = well fitted curve in the direction sought with a large enough effect; inconclusive = small, poorly fitted or top-dose-only effect, or another doubt; inactive = no such curve, though single readings can be large; an effect the other way counts as inactive or inconclusive. Unless noted, % is scaled to controls: 0 for no effect and ±100 for the full control effect; potency is read from the fitted curve at half-maximal effect.

SMILES	KB-3-1 cytotox	KB-V1 MDR tox	HT1080 IDH1KD tx	HT1080-NT tox
COc1ccc(N(C)C2=NS(=O)(=O)c3ccccc32)cc1	?	i	23µM*	12µM*
COCCCN=C1NN=C(c2cc(C)n(-c3ccccc3F)c2C)CS1	7.3µM*	i	?	?
COc1ccc(COc2cc(-c3cccc(OC)c3)nc3ccc(NC(=O)c4ccc(C)cc4)cc23)cc1	9.2µM*	i	13µM*	13µM*
O=C(COc1ccccc1C(=O)Nc1ccccc1F)Nc1ccc(Br)cc1	?	i	.	.
Cc1ccc(CN2CCCn3nc(C(=O)NCc4cc(C)ccc4C)cc3C2=O)cc1	i	i	.	.
COCCn1c(C)cc(O)c(C(c2ccccc2)N2CCC(C)CC2)c1=O (configuration not stated)	i	i	.	.
CCN(C(=O)CCNC(=O)Cn1cnc2ccccc2c1=O)c1cc(OC)ccc1OC	i	i	.	.
CN1CCN(c2ccccc2NC(=O)c2ccc([N+](=O)[O-])o2)CC1	.	.	-6%	1%
CC1=C(C)/C(=N\OS(=O)(=O)c2ccc(C)cc2)C=CC1=O	?	?	6.5µM*	13µM*
COc1ccccc1-c1cc2nc(-c3ccccc3)cc(N3CCN(C(=O)c4ccco4)CC3)n2n1	16µM*	?	4%	0%
COc1ccc2cc(CN(Cc3ccco3)Cc3nnnn3C3CCCCC3)c(=O)[nH]c2c1	i	?	?	?
COc1ccc(NC(=O)C2(C)CCN2Cc2ccc(OC)c3ccccc23)cc1OC (configuration not stated)	i	i	23µM*	?
CC(C)CC(=O)Nc1ccc(C(=O)NNC(=S)NC(=O)C2CCCCC2)cc1	i	10µM*	?	7.9µM*
COc1ccccc1C(=O)OCC(=O)NC12CC3CC(CC(C3)C1)C2	i	i	4%	-1%
Cc1cccc(-n2ncc3c(N)ncnc32)c1	?	8.2µM*	-7%	-2%
CC(=O)N1CCc2cc(Br)cc(S(=O)(=O)CCC(=O)N3CCN(c4ccc(F)cc4)CC3)c21	i	i	.	.
CC(=O)Nc1ccccc1-c1nc2ccccc2n(C(C)C(=O)Nc2ccccc2C(F)(F)F)c1=O (configuration not stated)	i	i	.	.
O=C(CCl)NCc1c(Cl)cccc1-n1cccc1	i	i	10µM*	?
O=C(c1ccc(Cl)cc1)c1cc([N+](=O)[O-])ccc1N1CCOCC1	?	1.8µM*	1.2µM*	1.5µM*
COc1ccc(/C(C)=N/OCC(=O)Nc2nc3ccccc3s2)cc1OC	?	15µM*	-3%	8%
CCn1nc(C(=O)OC(C(=O)c2c[nH]c3ccccc23)c2ccccc2)c2ccccc2c1=O (configuration not stated)	i	12µM*	?	?
Cc1cc(-c2nn(-c3ccccc3F)cc2CN2CCN(c3ccncc3)CC2)c(C)s1	i	i	?	21µM*
Cc1cc(C)c(C)c(S(=O)(=O)ON2C(=O)c3ccccc3C2=O)c1C	i	i	7.3µM*	?
Cc1cc(Cl)ccc1NC(=S)NCCCO	i	i	18%	11%
CCOC(=O)c1sc(=S)n(-c2ccc(OC)cc2)c1C	i	i	-5%	3%
SMILES	KB-3-1 cytotox	KB-V1 MDR tox	HT1080 IDH1KD tx	HT1080-NT tox
COc1ccc(-c2noc(N(c3cccc(Cl)c3)c3nc(-c4ccc(OC)c(OC)c4)no3)n2)cc1OC	i	i	.	.
COc1cc(C2NC(=O)NC(C)=C2C(=O)Nc2cc(C)cc(C)c2)ccc1O (configuration not stated)	i	i	.	.
COc1ccc(NC(=O)C2(C)Cc3c(-c4ccc5c(c4)OCO5)ccnc3O2)cc1OC (configuration not stated)	i	i	?	-28%
CCOc1cc(CNc2ccc(CNc3ncn[nH]3)cc2)ccc1OCc1ccccc1	23µM*	18µM*	-2%	14%
Cc1cccnc1C(NC(=O)C1CCN(Cc2ccc(Oc3ccccc3)cc2)CC1)c1ccccc1 (configuration not stated)	i	?	18µM*	23µM*
COc1ccccc1C(=O)n1nc(-c2ccccc2)nc1NCc1ccco1	i	?	2%	9%
CC(C)Cc1nc2oc3c(NCC4CCCO4)ncnc3c2c2c1CCC2 (configuration not stated)	?	10µM*	-1%	7%
